Of roughly 7,900 targets only a part is listed; those with a hit were picked by preference. About 0.6% of all pairs of compound and target were hits.
What follows are targets tested with Cc1cc(Nc2cc(N3CCN(C)CC3)nc(Sc3ccc(NC(=O)C4CC4)cc3)n2)n[nH]1 [tozasertib] (assay: log2 fold change, soluble protein after heating vs DMSO (PISA); higher = thermal stabilisation; K562 cells, 10 uM, 30 min; active = over 0.2 and 3.5 SD of the protein, either way, in both replicates (recomputed)).
Method in brief: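 Soluble protein was defined as the supernatant after 21,000xg for 90 min. It came from K562 cells at 2×10^6 cells/mL given 10 μM compound for 30 min, heated in aliquots for 3 min across 48°C-58°C, pooled, and extracted in PBS with 0.5% NP-40 at 4°C, and was quantified by TMTpro 16plex LC-MS/MS with equalised channel sums. Thermal stability against control samples, from duplicates, is reported as log2 fold change.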

Chain of UniProt Q9P287 (Q9P287 whole entry, looked up): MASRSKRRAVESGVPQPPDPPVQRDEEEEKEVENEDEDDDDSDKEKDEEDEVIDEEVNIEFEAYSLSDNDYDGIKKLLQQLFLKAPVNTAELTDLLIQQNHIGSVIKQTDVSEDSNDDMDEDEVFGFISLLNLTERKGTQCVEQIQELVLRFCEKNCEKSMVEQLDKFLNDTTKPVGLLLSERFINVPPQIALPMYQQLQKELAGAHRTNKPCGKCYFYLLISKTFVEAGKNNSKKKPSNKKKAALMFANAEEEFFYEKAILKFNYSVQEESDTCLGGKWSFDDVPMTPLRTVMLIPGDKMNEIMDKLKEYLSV
Chain of UniProt Q8N6H7 (Q8N6H7 whole entry, looked up): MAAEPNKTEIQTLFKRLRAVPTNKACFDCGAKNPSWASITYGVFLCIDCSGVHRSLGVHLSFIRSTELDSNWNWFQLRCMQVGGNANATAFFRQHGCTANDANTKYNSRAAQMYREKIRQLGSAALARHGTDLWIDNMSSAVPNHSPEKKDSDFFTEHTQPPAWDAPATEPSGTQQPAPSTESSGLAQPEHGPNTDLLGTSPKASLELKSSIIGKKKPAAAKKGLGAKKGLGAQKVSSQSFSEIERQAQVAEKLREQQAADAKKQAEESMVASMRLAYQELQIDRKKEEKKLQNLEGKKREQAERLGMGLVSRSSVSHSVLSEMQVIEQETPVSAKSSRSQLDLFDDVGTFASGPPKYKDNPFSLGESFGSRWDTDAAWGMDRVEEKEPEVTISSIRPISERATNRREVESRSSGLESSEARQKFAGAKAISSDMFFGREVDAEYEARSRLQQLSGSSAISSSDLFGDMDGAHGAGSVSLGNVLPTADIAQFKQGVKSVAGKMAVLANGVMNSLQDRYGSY
Chain of UniProt Q7Z569 (Q7Z569 whole entry, looked up): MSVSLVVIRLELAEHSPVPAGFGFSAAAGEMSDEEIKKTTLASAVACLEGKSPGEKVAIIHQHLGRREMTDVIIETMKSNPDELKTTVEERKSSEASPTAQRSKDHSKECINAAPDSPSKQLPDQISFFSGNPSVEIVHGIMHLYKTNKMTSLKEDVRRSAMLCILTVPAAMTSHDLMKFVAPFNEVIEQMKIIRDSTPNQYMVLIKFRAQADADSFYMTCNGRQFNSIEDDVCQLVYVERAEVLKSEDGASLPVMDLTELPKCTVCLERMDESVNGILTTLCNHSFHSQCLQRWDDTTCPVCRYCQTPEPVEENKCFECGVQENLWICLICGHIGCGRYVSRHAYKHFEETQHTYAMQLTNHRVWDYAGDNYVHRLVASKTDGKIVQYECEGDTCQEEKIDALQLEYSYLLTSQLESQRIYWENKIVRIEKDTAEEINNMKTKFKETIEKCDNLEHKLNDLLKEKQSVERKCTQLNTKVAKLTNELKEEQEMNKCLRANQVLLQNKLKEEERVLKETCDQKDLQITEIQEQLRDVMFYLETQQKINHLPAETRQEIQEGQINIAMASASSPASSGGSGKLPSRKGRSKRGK
Chain of UniProt Q9Y4P1 (Q9Y4P1 whole entry, looked up): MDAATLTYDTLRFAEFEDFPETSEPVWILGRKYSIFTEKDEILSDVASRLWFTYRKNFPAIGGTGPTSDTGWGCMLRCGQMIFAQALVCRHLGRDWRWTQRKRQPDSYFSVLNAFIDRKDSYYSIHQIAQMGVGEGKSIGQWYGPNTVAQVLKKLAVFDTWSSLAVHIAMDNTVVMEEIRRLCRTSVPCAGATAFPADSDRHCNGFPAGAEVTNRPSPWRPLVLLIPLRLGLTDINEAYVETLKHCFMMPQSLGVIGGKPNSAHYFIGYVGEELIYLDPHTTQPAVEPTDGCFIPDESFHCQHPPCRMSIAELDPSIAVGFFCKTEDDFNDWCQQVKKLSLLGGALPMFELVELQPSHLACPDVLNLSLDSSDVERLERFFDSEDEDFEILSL
Chain of UniProt Q9UII2 (Q9UII2 whole entry, looked up): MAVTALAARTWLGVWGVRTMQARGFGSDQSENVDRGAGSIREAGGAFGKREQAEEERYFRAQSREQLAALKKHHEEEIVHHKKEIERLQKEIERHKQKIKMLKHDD
Chain of UniProt Q9NYF8 (Q9NYF8 whole entry, looked up): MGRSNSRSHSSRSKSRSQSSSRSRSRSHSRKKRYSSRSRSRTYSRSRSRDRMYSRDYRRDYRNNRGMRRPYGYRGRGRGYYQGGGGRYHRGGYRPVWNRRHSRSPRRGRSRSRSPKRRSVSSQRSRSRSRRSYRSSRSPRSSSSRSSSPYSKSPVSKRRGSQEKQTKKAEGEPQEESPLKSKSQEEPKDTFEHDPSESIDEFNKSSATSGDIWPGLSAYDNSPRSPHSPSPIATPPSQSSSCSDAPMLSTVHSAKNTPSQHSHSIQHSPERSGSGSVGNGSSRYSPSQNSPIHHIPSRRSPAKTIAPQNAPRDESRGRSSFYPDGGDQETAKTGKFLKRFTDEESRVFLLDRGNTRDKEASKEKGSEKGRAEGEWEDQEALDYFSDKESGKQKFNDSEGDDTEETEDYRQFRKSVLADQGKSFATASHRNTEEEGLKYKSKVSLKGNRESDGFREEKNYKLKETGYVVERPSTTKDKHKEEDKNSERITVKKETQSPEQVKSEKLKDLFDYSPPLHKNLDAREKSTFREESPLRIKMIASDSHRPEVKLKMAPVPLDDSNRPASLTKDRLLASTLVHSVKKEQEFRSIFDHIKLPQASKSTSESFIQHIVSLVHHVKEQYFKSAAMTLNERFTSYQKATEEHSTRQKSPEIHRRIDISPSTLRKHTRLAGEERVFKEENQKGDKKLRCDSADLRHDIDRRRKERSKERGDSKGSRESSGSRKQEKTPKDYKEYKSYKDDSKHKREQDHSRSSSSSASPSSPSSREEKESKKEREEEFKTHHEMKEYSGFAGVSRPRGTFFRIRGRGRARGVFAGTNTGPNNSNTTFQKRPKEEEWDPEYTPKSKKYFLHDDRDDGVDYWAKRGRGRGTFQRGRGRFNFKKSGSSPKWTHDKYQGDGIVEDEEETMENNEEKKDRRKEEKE
Chain of UniProt Q99758 (Q99758 whole entry, looked up): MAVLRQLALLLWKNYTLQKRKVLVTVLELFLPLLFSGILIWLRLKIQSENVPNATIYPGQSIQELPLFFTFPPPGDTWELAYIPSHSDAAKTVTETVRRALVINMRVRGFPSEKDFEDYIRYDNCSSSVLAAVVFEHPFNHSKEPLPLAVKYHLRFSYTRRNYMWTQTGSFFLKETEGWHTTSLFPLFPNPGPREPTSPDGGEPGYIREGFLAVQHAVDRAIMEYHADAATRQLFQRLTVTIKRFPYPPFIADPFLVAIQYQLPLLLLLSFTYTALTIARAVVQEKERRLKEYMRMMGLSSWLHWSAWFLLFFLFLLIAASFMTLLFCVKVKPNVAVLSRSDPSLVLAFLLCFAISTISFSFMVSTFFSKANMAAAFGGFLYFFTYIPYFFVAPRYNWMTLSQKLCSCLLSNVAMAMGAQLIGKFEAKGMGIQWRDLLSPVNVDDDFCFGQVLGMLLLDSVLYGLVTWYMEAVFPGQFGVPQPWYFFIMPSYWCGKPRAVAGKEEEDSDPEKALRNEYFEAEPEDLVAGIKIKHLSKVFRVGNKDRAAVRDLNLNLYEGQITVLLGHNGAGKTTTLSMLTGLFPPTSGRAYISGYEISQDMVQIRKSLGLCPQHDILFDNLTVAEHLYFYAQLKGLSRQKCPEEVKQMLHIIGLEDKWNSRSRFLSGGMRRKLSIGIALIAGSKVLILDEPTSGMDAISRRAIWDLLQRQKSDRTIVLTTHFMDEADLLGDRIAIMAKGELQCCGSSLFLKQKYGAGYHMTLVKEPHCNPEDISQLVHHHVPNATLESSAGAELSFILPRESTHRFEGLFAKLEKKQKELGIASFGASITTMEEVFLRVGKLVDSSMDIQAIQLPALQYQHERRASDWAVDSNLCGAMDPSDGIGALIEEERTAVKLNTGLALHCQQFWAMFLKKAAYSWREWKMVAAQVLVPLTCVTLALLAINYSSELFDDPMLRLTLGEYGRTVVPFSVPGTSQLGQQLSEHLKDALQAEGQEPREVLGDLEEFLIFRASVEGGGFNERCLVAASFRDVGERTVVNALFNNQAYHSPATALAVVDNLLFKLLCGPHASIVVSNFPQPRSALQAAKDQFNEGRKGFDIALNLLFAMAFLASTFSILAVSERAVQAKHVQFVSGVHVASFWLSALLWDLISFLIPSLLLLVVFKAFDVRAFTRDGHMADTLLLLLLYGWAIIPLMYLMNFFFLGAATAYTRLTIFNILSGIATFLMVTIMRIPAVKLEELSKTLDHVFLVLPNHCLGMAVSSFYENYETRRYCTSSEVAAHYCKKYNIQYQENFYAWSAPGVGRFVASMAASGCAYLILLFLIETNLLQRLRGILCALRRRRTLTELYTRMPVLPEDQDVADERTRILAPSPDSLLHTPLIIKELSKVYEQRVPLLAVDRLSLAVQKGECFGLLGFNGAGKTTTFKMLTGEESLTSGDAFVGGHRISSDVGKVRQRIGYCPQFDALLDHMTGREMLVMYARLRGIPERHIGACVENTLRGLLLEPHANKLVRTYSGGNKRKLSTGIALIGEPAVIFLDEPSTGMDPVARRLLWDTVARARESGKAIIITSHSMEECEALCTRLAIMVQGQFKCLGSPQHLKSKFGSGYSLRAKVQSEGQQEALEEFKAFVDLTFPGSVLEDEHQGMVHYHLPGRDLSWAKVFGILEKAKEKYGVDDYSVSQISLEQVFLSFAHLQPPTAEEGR
Chain of UniProt Q66PJ3 (Q66PJ3 whole entry, looked up): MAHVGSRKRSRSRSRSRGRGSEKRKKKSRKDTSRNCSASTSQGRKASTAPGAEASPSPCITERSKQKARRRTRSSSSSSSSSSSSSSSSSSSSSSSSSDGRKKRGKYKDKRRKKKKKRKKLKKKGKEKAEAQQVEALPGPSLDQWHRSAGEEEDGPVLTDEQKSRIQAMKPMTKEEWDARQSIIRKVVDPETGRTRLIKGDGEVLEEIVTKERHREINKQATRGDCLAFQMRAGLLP
Chain of UniProt Q9NX38 (Q9NX38 whole entry, looked up): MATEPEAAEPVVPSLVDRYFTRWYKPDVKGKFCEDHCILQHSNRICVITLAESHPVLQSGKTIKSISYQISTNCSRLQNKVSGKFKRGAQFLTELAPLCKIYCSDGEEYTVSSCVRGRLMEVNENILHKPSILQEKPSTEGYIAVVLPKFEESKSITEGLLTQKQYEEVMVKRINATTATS

log2 fold change, inactive:
AAMP (UniProt Q13685) 0.053
AKAP8 (UniProt O43823) 0.005
ABITRAM (UniProt Q9NX38) -0.012
ARL6IP4 (UniProt Q66PJ3) -0.005
ATP6V1H (UniProt Q9UI12) 0.06
B4GALT1 (UniProt P15291) 0.014
ASNS (UniProt P08243) -0.018
BCCIP (UniProt Q9P287) -0.005
BUB1B isoform 3 (UniProt O60566) 0.119
ATP9B (UniProt O43861) 0.004
ATP2A3 isoform 2 (UniProt Q93084) -0.036
ACAD9 (UniProt Q9H845) -0.016
BRD8 (UniProt Q9H0E9) 0.046
AGPAT5 (UniProt Q9NUQ2) 0.002
AIP (UniProt O00170) 0.064
ACADVL isoform 3 (UniProt P49748) 0.003
BID isoform 2 (UniProt P55957) -0.012
BCL9L (UniProt Q86UU0) -0.076
ARFGAP2 (UniProt Q8N6H7) 0.026
AHSA1 (UniProt O95433) 0.015
ANKRD29 (UniProt Q8N6D5) -0.072
BRAP (UniProt Q7Z569) 0.072
BCCIP isoform 2 (UniProt Q9P287) 0
ACP2 (UniProt P11117) 0
B4GALNT1 (UniProt Q00973) -0.003
ACIN1 (UniProt Q9UKV3) -0.003
BCLAF1 (UniProt Q9NYF8) 0.012
ABCA3 (UniProt Q99758) 0.005
ATP5IF1 (UniProt Q9UII2) -0.079
AGO1 (UniProt Q9UL18) -0.153
ADH5 (UniProt P11766) -0.003
ARGLU1 (UniProt Q9NWB6) 0.037
ABCB6 (UniProt Q9NP58) -0.017
ARFIP1 (UniProt P53367) -0.065
ATG4B isoform 2 (UniProt Q9Y4P1) -0.286
